Values joined by “and” are separate entries in the source; they are usually repeats but may differ in a detail not shown here. Identical values can stand only once. Screen size: about 260,000 compounds; about 1,500 (0.58%) were called active. Roughly 5% stayed inconclusive and do not appear here.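 How the source made its calls: active means inhibition above a set limit at one or more doses, reproduced on every date tested; inconclusive means results disagree between test dates, or hit never tested in dose response; inactive means the rest.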 These entries were drawn from the full list. Potency and affinity values are given separately.
Target: Virion infectivity factor (Human immunodeficiency virus type 1 group M subtype B (isolate BH10)) + Virion infectivity factor (Human immunodeficiency virus type 1 group M subtype B (isolate BRU/LAI)) + Virion infectivity factor (Human immunodeficiency virus type 1 group M subtype B (isolate PCV12)) + Virion infectivity factor (Human immunodeficiency virus type 1 group M subtype B (isolate HXB2)) + DNA dC->dU-editing enzyme APOBEC-3G (Homo sapiens) (UniProt P69720+P69721+P69722+P69723+Q9HC16)
Assay: inhibitors of Vif binding to APOBEC3G peptide, primary screen, biochemical, TR-FRET, GST-Vif 1-94, biotin-A3G peptide, dose response retest (AID 1117319);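 further: Vif residues 1-94 fused to GST binding biotinylated APOBEC3G peptide 110-148; 0% = full assay without inhibitor and 100% = GST in place of GST-Vif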
Conditions: hits give high values

inhibition, inactive:
CCNc1nc(NC(C)(C)C)nc(SCC(N)=O)n1 -9.57%
O=C(CN(Cc1cccs1)C(=O)CSc1nnc(COc2ccccc2)o1)NC1CCCCC1 3.54%
COc1ccc(C)cc1NC(=S)N1CCN(c2ncccn2)CC1 6.81%
CC1CCN(S(=O)(=O)c2ccc(C(C)C)cc2)CC1 -4.55%
Cc1cn([C@H]2C[C@H](O)[C@@H](CCC(=O)NCc3ccco3)O2)c(=O)[nH]c1=O 3.31%
Cc1cc(NC(=O)c2cc(-c3ccc(O)cc3)on2)no1 -3.11%
C=CCSc1nc2sc(C)c(C)c2c(=O)n1CC=C -3.91%
COc1cc(C2N(c3ccccn3)C(=O)C3CCCN32)cc(OC)c1OC (stereo not drawn) -8.96%
COc1ccc(N2C(=O)C3CCCN3C2c2cccs2)cc1 (stereo not drawn) -1.1%
O=C1C2CCCN2C(c2cccs2)N1c1ccc(Cl)cc1 (stereo not drawn) -1.78%
O=C1C2CCCN2C(c2ccccc2)N1c1ccc(Cl)cc1 (stereo not drawn) 15.8%
O=C(CNC(=O)c1ccc(Br)o1)Nc1cccc(S(=O)(=O)N2CCOCC2)c1 1.25%
CC1CCCCC1NC(=O)c1c(O)nc2ccccn2c1=O (stereo not drawn) -12.1%
COc1ccc(C(=O)Nc2ccc3c(c2)OCCO3)c(OC)c1 1.98%
Cc1ccc(C(=O)n2ncn(C)c2=S)cc1 -5.15%
COC(=O)CN1C(=O)COc2ccc(S(=O)(=O)N3CCCCC3)cc21 -2.76%
Nc1cccc2nc3ccccc3cc12 11.9%
Cc1cc(N)c2ccccc2n1 3.24%
O=C(CN1CCC(C(=O)c2ccc3c(c2)OCCO3)CC1)Nc1ccccc1F 2.56%
COc1cccc(C2NC(=O)c3ccccc3O2)c1OC (stereo not drawn) -1.95%
Cc1cc(-c2nnc(CCC(=O)N(CC3CC3)CC3CCCO3)o2)no1 (stereo not drawn) 0.72%
Cc1ccc(-c2cc(C(=O)Nc3c(C)n(C)n(-c4ccccc4)c3=O)[nH]n2)c(O)c1 23.2%
CC(=O)N1CCN(c2ccc(NC(=O)c3ccc4c(c3)OCO4)cc2)CC1 18.3%
CC(=O)Nc1ccc(N2CCN(C(C)=O)CC2)cc1 24.9%
O=C(c1ccccc1)N1CCN(c2ccc(NCc3ccc4c(c3)OCO4)cc2)CC1 21.7%
CC(=O)N1CCN(c2ccc(NCc3cccc4ccccc34)cc2)CC1 28.3%
Nc1c(C(=O)CSc2nccn2-c2ccc(Cl)cc2)c(=O)[nH]c(=O)n1C1CC1 -3.47%
CC1CCN(CCCCOc2cccc(Br)c2)CC1 -0.02%
COc1cccc(NC(=O)N(C)C[C@H]2OCc3cnnn3CCCC(=O)N([C@H](C)CO)C[C@@H]2C)c1 -12.7%
COc1ccc(Oc2cccc(Cl)c2CNC(=O)CSCC(=O)O)cc1 7.24%
COc1ccc(NC(=O)Cc2c[nH]c3ccccc23)cc1S(=O)(=O)N1CCOCC1 -3.49%
Cc1c(NC(=O)C(C)N2C(=O)C3C4C=CC(C4)C3C2=O)c(=O)n(-c2ccccc2)n1C (stereo not drawn) -0.22%
COc1ccc(C(=O)Cn2nnc(-c3ccccc3NC(=O)C3CCCCC3)n2)cc1 -3.13%
Cc1ccc(OCCCN2C(=O)C(=O)c3cc(C)ccc32)cc1 -4.93%
Cn1nnnc1SCCNS(=O)(=O)c1ccccc1 2.62%
Cc1cccc(Nc2cnn(C34CC5CC(CC(CC(=O)O)(C5)C3)C4)c(=O)c2Cl)c1 5.69%
Cc1ccc(Nc2cnn(C34CC5CC(CC(CC(=O)O)(C5)C3)C4)c(=O)c2Cl)cc1 -0.2%
O=c1[nH]nc(Cc2ccc3ccccc3n2)c2ccccc12 -4.55%
COC(=O)N1CCN(c2ccc(C(C)=O)cc2)CC1 5.12%
Cc1ccc(NC(=O)C2CCCN(S(=O)(=O)c3cnc[nH]3)C2)c(Br)c1 (stereo not drawn) 1.69%
COc1ccc(C(=O)Nc2nc(CC(=O)NCCc3cccc(OC)c3)cs2)cc1 0.4%
COc1cc(/C=C/c2ccc(O)cc2)cc(OC)c1 0.21%
COc1cc(O)cc(/C=C/c2ccccc2)c1 6.25%
CNS(=O)(=O)c1cccc(C(=O)OCC(=O)NC(C)CCc2ccccc2)c1 (stereo not drawn) 1.38%
COC(=O)c1ccc(-n2nnnc2SC)cc1 6.93%
CCOc1ccc(NC(=O)N[C@@H](Cc2ccccc2)C(=O)O)cc1 3.58%
CC(=O)Nc1ccc(NC(=O)CC2Nc3cccc4cccc(c34)NC2=O)cc1 (stereo not drawn) 18%
O=C(CC1Nc2cccc3cccc(c23)NC1=O)Nc1ccc(F)cc1 (stereo not drawn) 19.5%
Cc1ccc(C)c(CSc2nnc(C)c(=O)[nH]2)c1 -5.37%
Cc1nn(CC#N)c(=O)n1-c1ccc(F)cc1 0.42%
O=C(CCS(=O)(=O)c1ccc(Cl)cc1)N1CCN(c2ccc(F)cc2)CC1 -4.61%
O=C(CCS(=O)(=O)c1ccc(Br)cc1)N1CCN(c2ccc(Cl)cc2)CC1 5.94%
COc1ccc(CCN2CCCn3c2nc2c3c(=O)n(CC(N)=O)c(=O)n2C)cc1OC -0.32%
NS(=O)(=O)c1ccc(Cl)cc1[N+](=O)[O-] -11.6%
O=C1CCC(=O)N1CN(C(=O)c1ccco1)c1ccc(Cl)c(Cl)c1 3.26% and 3.71%
COc1ccc(N(CN2C(=O)C3CC=CCC3C2=O)C(=O)c2ccco2)cc1 (stereo not drawn) 18.2%
CCc1nn2c(=O)cc(COc3ccc(/C=C4\C(=N)N5N=C(C)SC5=NC4=O)cc3)nc2s1 -5.78%
Oc1c(CN2CCOCC2)ccc(CN2CCOCC2)c1O 30.9%
Oc1c(CN2CCOCC2)cc(CN2CCOCC2)c(O)c1CN1CCOCC1 4.15%
CC(=O)N1Cc2ccccc2C(C)CC12CCCC2 (stereo not drawn) -6.77%
CC1(C)Cc2ccccc2C2CC(O)C(=O)N21 (stereo not drawn) 4.18%
NC(=O)c1ccc[n+](Cc2ccc(-c3ccccc3)cc2)c1 8.95%
Cc1ccc(CN2C(=O)c3ccccc3NC2c2cc(Br)ccc2O)cc1 (stereo not drawn) -3.39%
CCCCCCCCOC(=O)c1cc([N+](=O)[O-])c(Sc2ncnc3nc[nH]c23)c([N+](=O)[O-])c1 29.5%
CCOC(=O)C(C)(C)Sc1ncnc2nc[nH]c12 -1.07%
CCn1c(SCC(=O)NCCc2ccccc2)nc2sc3c(c2c1=O)CCN(C)C3 14.3%
COc1ccccc1CCc1nnc(CCC(=O)NCC[C@@H]2C[C@@H]3C=C[C@H]2C3)o1 2.31%
O=C(c1ccco1)N1CCN(Cc2cc(=O)c(OCc3ccccc3Cl)co2)CC1 -9.22%
N#CC1=C(N)C2=CCCC[C@H]2[C@H](c2ccc(Br)cc2)C1(C#N)C#N 4.38%
N#CC(C#N)=C1C=C2C=C(N3CCCCCC3)CCC2CC1 (stereo not drawn) 8.28%
Cc1nc(C(=O)O)nn1-c1cc(Cl)ccc1Cl 2.06%
Cc1cccc(N(C(=O)CNC(=O)c2ccco2)C(C(=O)NC2CCCC2)c2cccnc2)c1 (stereo not drawn) -6.56%
CN(C)S(=O)(=O)c1cccc(NC(=O)CSc2nncn2-c2ccccc2)c1 1.63%
COc1cc([C@H]2[C@@H]3CCCC[C@]3(O)CCN2Cc2ccccc2F)ccc1O 4.71%
O=C(CN1CC(=O)Oc2ccccc21)OCC(=O)c1cccc(Br)c1 20.7%
O=c1cc(O)c(-c2ccccc2Cl)c(Cl)[nH]1 -2.11%
O=c1cc(-c2ccccc2)c2c([nH]1)CCCC2 -2.63%
CC(c1ccccc1)n1c(SCC(=O)Nc2ccccc2)n[nH]c1=O (stereo not drawn) -10.8%
CCN(CC)c1ccc(C2Nc3cccc4cccc(c34)N2)c(O)c1 6.26%
Oc1ccccc1C1Nc2cccc3cccc(c23)N1 20%
Cc1csc2cc(-c3cccc([N+](=O)[O-])c3)c(-c3cccc([N+](=O)[O-])c3)c[n+]12 1.42%
Cc1ccc(-c2cc3cccc[n+]3cc2-c2ccc(C)cc2)cc1 10.5%
Cn1nccc1C(=O)Nc1ccc2c(c1)OCO2 -8.05%
O=C(CSc1nnc2scc(-c3ccc(Cl)cc3)n12)NCc1ccc2c(c1)OCO2 31.6%
Cc1c(NC(=O)CN2CCN(c3ccccc3)CC2)c(=O)n(-c2ccccc2)n1C 2.33%
Cc1c(NC(=O)CN2CCN(c3ccc(F)cc3)CC2)c(=O)n(-c2ccccc2)n1C -4.9%
C=CCn1c(=O)c2ccccc2n2c(SCc3nc4ccccc4s3)nnc12 0.94%
Cc1oc(-c2ccccc2F)nc1CS(=O)CC(=O)NCc1ccccc1 (stereo not drawn) -9.75%
Nn1cnnc1N/N=C/c1ccc(Cl)cc1Cl -0.88%
COc1ccc(-c2cc(C(=O)Nc3c(C)n(C)n(-c4ccccc4)c3=O)no2)cc1OC -4.54%
COc1ccc(-c2cc(C(=O)Nc3c(C)n(C)n(-c4ccccc4)c3=O)no2)cc1 -3.59%
Cc1c(NC(=O)c2cc(-c3ccccc3)on2)c(=O)n(-c2ccccc2)n1C -2.53%
Cc1ccc(-c2cc(C(=O)Nc3c(C)n(C)n(-c4ccccc4)c3=O)no2)cc1 -0.77%
